Out of some 68,000 compounds screened, about 2,700 (4%) showed an effect of 50% or more. For the sample, strong results were picked, then their nearest neighbours and some compounds at random.

This assay concerns Plasmodium berghei. The experiment in a line: Screen against P. berghei liver stage (PbLuc), transformed with Luciferase, at 2uM. The settings on record: tested at 2 uM. The class given is functional, HepG2.
Take `COc1ccc(NC(=O)c2nc3ccccc3n(C)c2=O)cc1OC`: the INHIBITION is 9.85%. For `CCC(=O)N1C[C@@H]2CCN(c3cnccn3)C[C@@H]2C1` the value was 40.28%; for `CCc1n[nH]c(C2CN(C(=O)CCc3cscn3)CCO2)n1` (stereo unspecified), 12.81%; for `O=C(Nc1ccccc1)[C@H]1O[C@H](CCN2CCNCC2)CC[C@@H]1O`, 51.81%. For `CC(NC(=O)CCn1cccn1)c1ccc(-n2ccnn2)cc1` (stereo unspecified) the value was -33.92%. For `OC1(c2ccc(F)cc2)CCN(Cc2ccccc2N2CCCC2)CC1` the value was 58.02%. In the case of `Cc1oncc1C(=O)NCC(c1ccccc1Cl)N1CCOCC1` (stereo unspecified), the INHIBITION is recorded as 8.6%. For `CN(C)S(=O)(=O)N1CCC2(CCCN(Cc3ccc(F)cc3)C2=O)C1` (stereo unspecified) the value was -37.84%.

As to `CC(=O)NC[C@H]1C[C@@H]2CCN1C[C@@H]2c1cc(-c2cccs2)nn1C`, the INHIBITION is 35.89%. For `COc1ccc(OC)c(CCNc2ncc(S(N)(=O)=O)s2)c1`, the INHIBITION is given as -0.95%. With `CCN1CC2(CC1=O)CN(C(=O)c1ccsc1)CCN(C(=O)N(C)C)C2` (stereo unspecified), the INHIBITION is on record as 26.44%. Turning to `Cc1nc(C(=O)N(C)C2CC(=O)N(Cc3ccccc3)C2=O)cs1` (stereo unspecified), the INHIBITION is given as 50.42%. With `CCCN1CCC(c2cc(CCOc3ccc(C(F)(F)F)cc3)[nH]n2)C1` (stereo unspecified), the INHIBITION is 27.53%. For `CCS(=O)(=O)N1CCc2ccc(NC(=O)Nc3cccc(C)c3)cc21` the value was 80.54%; for `Cc1ccnc(C2(C)CCCN2S(=O)(=O)c2cccnc2)n1` (stereo unspecified), -0.7%.

On to `O=C(CCNC(=O)c1ccccc1N1CCOCC1)NC1CCCC1`, for which the INHIBITION is on record as 58.76%. For `CC(C)c1nnc2n1CCN(Cc1ccc3c(c1)OCO3)CC2`, the INHIBITION was determined as -21.23%. As to `Cc1ccc(N2CCCC(NCc3cccc4c3OCO4)C2)nn1` (stereo unspecified), the INHIBITION turned out to be 56.02%. Take `CC(CN1CCOCC1)NC1CCN(Cc2cccc(O)c2)CC1` (stereo unspecified): the INHIBITION worked out at 58.12%. In the case of `CCN(CC)c1ncc(CNCC2CCCn3ccnc32)s1` (stereo unspecified), the INHIBITION stood at -6.64%.

With `CCn1nc(C)c2ncnc(N(C)Cc3ccco3)c21`, the INHIBITION is 46.92%.

Consider `COc1cc(F)c(S(=O)(=O)N2CCN(C)Cc3ccccc32)cc1OC`, for which the INHIBITION is on record as -50.8%. For `O=C(Cn1cc(-n2cccc2)cn1)NCC1CCC1` the value was -28.99%. Take `CCC(C)c1noc(C2CCN(C(=O)c3cccnc3)CC2)n1` (stereo unspecified): the INHIBITION is recorded as -59.73%. For `CN1CCc2c(C#N)c(NCCc3ccccc3)n3cnnc3c2C1`, the INHIBITION was -30.35%. For `COc1cccc2c1N(Cc1noc(C3CC3)n1)CCC2` the value was -17.64%; for `Cc1ccc2cc(C(=O)N3CCC(O)(C(F)(F)F)CC3)ccc2n1`, -13.42%. For `CC(=O)Nc1ccc2nc(-c3nccn3C[C@@H]3CCCO3)ccc2c1` the value was 25.13%; for `Cc1nc(C)n(CC2CCCCN2CC(=O)Nc2c(C)n[nH]c2C)n1` (stereo unspecified), -91.52%. For `COc1cc2c(cc1CNCc1ccnc(-n3cccn3)c1)OC(C)C2` (stereo unspecified) the value was 17.61%.

In the case of `O=C(Cc1csc(-c2ccco2)n1)N1CCSCC1`, the INHIBITION stood at 50.76%. For `CC1CCCN(Cc2cccc(C(=O)Nc3nccs3)c2)C1` (stereo unspecified) the value was 63.46%; for `CCn1ccnc1CN1CCN(Cc2cccc(C#N)c2)CC1`, -49.45%. Consider `CCSc1nc(N)c(NC(=O)c2ccc(C)cc2)c(=O)[nH]1`, for which the INHIBITION is 7.1%. With `Cc1nc(C)n(C2CCCN(C(=O)c3cncnc3C)C2)n1` (stereo unspecified), the INHIBITION is 62.82%. For `Cc1ccsc1C(=O)NC1CCN(c2cnn(C)c2)C1=O` (stereo unspecified) the value was 20.14%; for `Cc1ccc(C(=O)N2CCO[C@H]3[C@H](OCc4ccccn4)CC[C@@H]32)o1`, 30.96%. For `CC(C)c1nc(C2CCCN2c2ccnc(C3CCCC3)n2)no1` (stereo unspecified) the value was 14.92%. For `CC(=O)N1CCC(c2nccnc2-c2ccc(C(=O)O)cc2)CC1` the value was 51.57%.

In the case of `O=C(NCCc1cccs1)N1CCC[C@H]1CO`, the INHIBITION is listed as 55.39%. Consider `O=C1N(CC2CC2)CCC12CCN(c1ncccn1)CC2`, for which the INHIBITION is reported as 8.37%. For `FC(F)(F)c1ccc(-c2c[nH]c([C@@H]3COCCN3)n2)cc1` the value was 64.99%; for `COC(=O)C1CN(CC(=O)Nc2ccccc2Cl)c2ccccc21` (stereo unspecified), 57.34%.

In the case of `CCC(NC(=O)NCc1nncn1CC)c1ccc(OC)cc1` (stereo unspecified), the INHIBITION was determined as -53.08%. Turning to `COc1cc(N2C[C@@H]3COC[C@]3(COc3ccc(C#N)cn3)C2)ncn1`, the INHIBITION was found to be -15.95%. For the compound `COCC(=O)N1CCN(C(C)=O)C[C@@H]1C(=O)OC`, the INHIBITION is on record as 23.53%. For `O=C(NCC1CC1)C1CN(C(=O)c2cccc(Cl)c2)CC12CCOCC2` (stereo unspecified) the value was 71.99%; for `COCCCN(C)C(=O)c1cccc(Nc2cnccn2)c1`, -5.53%; for `Cc1nc(COC[C@@H]2CC[C@H]3[C@H](CCN3c3ncccn3)O2)cs1`, -8.23%.

As for `COCC(c1cccc(C(F)(F)F)c1)N(C)C(=O)c1ccncc1` (stereo unspecified), the INHIBITION was found to be 14.82%. For `c1ccc(Cc2nc(CNC3CCOC4(CCOCC4)C3)no2)cc1` (stereo unspecified) the value was 1.06%; for `COc1cccc(-c2noc(C3CCN(Cc4cccs4)C3)n2)c1` (stereo unspecified), 11.1%. Take `CCS(=O)(=O)c1ccccc1N1CCC(NC(C)=O)CC1`: the INHIBITION is reported as -0.64%. `Cn1cc(C2CCCN2C(=O)CCCOCc2ccccc2)cn1` (stereo unspecified): the INHIBITION is on record as -3.9%. As for `Cc1ccc(OCC2CCCN(Cc3ccc(CO)o3)C2)cc1` (stereo unspecified), the INHIBITION is reported as 69.67%.

As for `CCC(C)NC(=O)CN1CCC2(CC1)OCCO2` (stereo unspecified), the INHIBITION is recorded as 34.18%. For the compound `COc1ccc(CN2CCC3(CC(=O)N(c4cccc(F)c4)C3)C2)cc1` (stereo unspecified), the INHIBITION was 40.4%.

With `COCCNc1nc2c(c(NCCc3cccs3)n1)CCNCC2`, the INHIBITION was -15.37%. For `CNC(=O)CCOC(=O)c1cccc(-n2ccc(C(F)(F)F)n2)c1` the value was 13.1%.

For `O=C(c1cc(-n2cnnn2)ccc1Cl)N1CCN(c2ccccc2)CC1`, the INHIBITION is 8.92%. As for `CCn1ccnc1CN1CCN(CC(=O)NC(C2CC2)C2CC2)CC1`, the INHIBITION is 29.19%.

As for `CCc1c(C)nc2cc(C3CCN(Cc4cccnc4)C3)nn2c1O` (stereo unspecified), the INHIBITION is 31.56%. For `CN(CCCNC(=O)NCc1ccncc1)CC(F)(F)F` the value was 21.71%; for `CCn1cc(NC(=O)NCC(C)O)cn1` (stereo unspecified), 62.13%.

For the compound `CCN1CC2(CCOCC2)c2cc(NS(=O)(=O)CC)ccc21`, the INHIBITION is 16.33%. For `O=C(CCc1nccs1)N1CCN(c2ccccc2F)CC1` the value was 44.12%; for `CS(=O)(=O)NCCNC(=O)NC1(c2ccc(Cl)cc2)CCC1`, 43.88%; for `O=C1CCSCC(C(=O)N2CCCC2)N1` (stereo unspecified), 19.35%.

Take `O=C(NCCc1cc(F)ccc1F)NCC(O)C1CC1` (stereo unspecified): the INHIBITION is listed as 30.69%. For `O=C(NC1CC1)[C@@H]1CCO[C@@H]2CCN(C3CCCC3)C[C@H]21` the value was -0.18%; for `Cc1occc1C(=O)N1CCC2(CCN(Cc3nccs3)CC2)C1`, -114.33%; for `COc1ccccc1[C@@H]1CN(C(=O)c2csc(C)n2)C[C@H]1C(=O)O`, 10.69%. `CC(NC(=O)N(C)Cc1cnn(C)c1)c1nncn1C` (stereo unspecified): the INHIBITION was 18.63%. In the case of `O=C(c1ccc(Cl)s1)N1CCCn2nc(CN3CC[C@H](F)C3)cc2C1`, the INHIBITION is -13.81%.

As to `Cc1nn(C)c(N2CCOCC2)c1CNCc1ccoc1C`, the INHIBITION is recorded as 10.4%.

As to `Cc1cccc(CN2Cc3[nH]nc(COCC4CC4)c3C2)n1`, the INHIBITION came out at -4.06%. Turning to `CN(C)C(=O)NC1COC2(CCN(Cc3ccc(Cl)c(F)c3)CC2)C1` (stereo unspecified), the INHIBITION is listed as -8.04%. For `Cc1cnn(CC(C)NCc2nc(-c3cccnc3)no2)c1` (stereo unspecified) the value was -36.24%; for `Cc1ccc(OCC2CCCN(CC3CCOCC3)C2)cc1` (stereo unspecified), 60.13%; for `Cc1ccc(CN(CCCn2ccnc2)Cc2c(F)cccc2F)s1`, 36.26%.

With `COC(=O)[C@H](CSC)Nc1nc(C2CCCC2)nc2c1cnn2C`, the INHIBITION was 43.28%. Take `CNc1cc(C2CN(Cc3coc(C)n3)CCO2)nc(C)n1` (stereo unspecified): the INHIBITION is -13.51%. As for `c1ccc(-c2nnc(N3CCCC4(CCOC4)C3)s2)cc1` (stereo unspecified), the INHIBITION is given as -21.39%. For `CN(C)S(=O)(=O)N1CCC(Oc2cccnn2)CC1` the value was 20.38%; for `CC(=O)N1CCc2[nH]cnc2C12CCN(C(=O)Cc1cccs1)CC2`, 63.14%. For `CC(NCc1cn(CCC(N)=O)c2ccccc12)c1nncn1C` (stereo unspecified) the value was -81.84%. Turning to `CC(Cn1ccnc1)NC(=O)N(C)Cc1ccsc1` (stereo unspecified), the INHIBITION came to 26.85%. For `CN(Cc1ccc(N(C)C)cc1)C(=O)CS(=O)(=O)c1ccc(Cl)cc1` the value was 9.02%; for `Cc1ccc(CN2CCCN(Cc3cscn3)CC2)cc1`, -6.56%. Take `Cc1ccc2c(n1)N(CCN(C)C)CCN(C(=O)c1cccs1)C2`: the INHIBITION is on record as -29.61%. `COCCN1CCN(Cc2cccc(C(=O)N(C)C)c2)CC1`: the INHIBITION is given as 21.83%. In the case of `Cc1csc(N2CCN(Cc3nnsc3Cl)CC2C)n1` (stereo unspecified), the INHIBITION worked out at -39.79%. For `CN(c1ccccc1)S(=O)(=O)c1cc2c(c(C(=O)O)c1)OCCO2` the value was 53.19%.

As for `CN1CCN(CCOc2ccc(NC(=O)c3ccoc3)cc2)CC1`, the INHIBITION is 6.78%.

Take `O=C([C@H]1C[C@H]2OCC[C@H]2N(C(=O)c2cnccn2)C1)N1CCCCO1`: the INHIBITION was determined as -1.69%. As to `CCc1nc(CN2CCCN(C(=O)c3ccco3)CC2)cs1`, the INHIBITION is on record as 70.27%. Take `COc1cc(CNc2cc(N3CCCC3CO)ncn2)ccn1` (stereo unspecified): the INHIBITION was found to be 21.39%. On to `N#Cc1ccc(F)c(CNc2ccc(F)cc2OCCO)c1`, for which the INHIBITION was -17.04%.

As to `CCc1ccc(-c2cn3c(C(=O)NCC(C)C(=O)NC)csc3n2)cc1` (stereo unspecified), the INHIBITION is on record as 8.54%. As to `COCc1nc(C(=O)N2CCCC(n3ccnc3C(C)C)C2)cs1` (stereo unspecified), the INHIBITION came to 52.52%.

Turning to `O=C(CS(=O)(=O)C1CCCC1)NC1CCCc2cc(OC(F)F)ccc21` (stereo unspecified), the INHIBITION is recorded as 14.88%. In the case of `CCCSc1ncc(-c2nccn2CCC(N)=O)cn1`, the INHIBITION turned out to be 60.13%.

As to `CCn1cc(N)c(-c2nnc3n2CCCC3)n1`, the INHIBITION is -37.89%. For `COc1c[nH]c(C(=O)Nc2nc(C)cs2)cc1=O` the value was 79.68%. For `CC(C)(C)CN1CC(COc2ccccc2)Oc2ccncc2S1(=O)=O` (stereo unspecified) the value was 14.96%; for `CCc1ncc2c(n1)CN(CC(=O)Nc1cccnc1)CC2`, -28.98%.

The values are drawn from ChEMBL document CHEMBL4513216, “Probing the Open Global Health Chemical Diversity Library for Multistage-Active Starting Points for Next-Generation Antimalarials” (ACS Infect Dis, 2020).
